# Screening data deposited in PubChem BioAssay by National Center for Advancing Translational Sciences (NCATS).
# D1 PAM: enhances dopamine response at the human D1 receptor | AID 504651 | P21728 | 360,000 tested, 0.036% active | HEK293 TREx D1 cells, calcium flux, dopamine EC20 potentiation | potentiation, % at 10 µM; in the data active = potentiation above about 30%; note: 0% is about no effect
# D1 antagonist: antagonists of human D1 dopamine receptor | 360,000 tested, 3.2% active | HEK293 TREx D1 cells, calcium flux, dopamine EC80; hits give low values | P21728 | activity change, negative = inhibition, % at 10 µM | AID 504652; in the data active = activity change below about -30%; note: % is set by controls: 0 for no effect and ±100 for the full control effect
#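 Tetracycline-induced HEK293 Trex D1 cells, force-coupled to calcium, dye-loaded; compounds added and read 180 s, then EC80 dopamine added and calcium flux tracked kinetically another 180 s.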
# D1 ag: activates the human D1 dopamine receptor; activation, % at 2 µM; HEK293 T-REx D1 cells, calcium flux, agonist mode; AID 504660; 360,000 tested, 1% active; P21728; in the data active = activation above about 30%; note: 0% is about no effect
#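 Tetracycline-induced HEK293 TREx D1 cells, force-coupled to calcium signalling, were dye-loaded with a no-wash calcium kit. Compound was pin-added after a 10 s baseline. Fluorescence was read kinetically at 1 cycle/s for 180 s, with calcium rises flagged as agonism.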
# DRD3 agonist: agonists of human D3 dopamine receptor. 410,000 tested, 0.58% active. D3R DiscoveRx beta-arrestin cells, luminescence, 90 min. max activation, %. P35462; in the data active = max activation above about 30%; note: 0% is about no effect
# Target sequence (P35462 whole entry, looked up): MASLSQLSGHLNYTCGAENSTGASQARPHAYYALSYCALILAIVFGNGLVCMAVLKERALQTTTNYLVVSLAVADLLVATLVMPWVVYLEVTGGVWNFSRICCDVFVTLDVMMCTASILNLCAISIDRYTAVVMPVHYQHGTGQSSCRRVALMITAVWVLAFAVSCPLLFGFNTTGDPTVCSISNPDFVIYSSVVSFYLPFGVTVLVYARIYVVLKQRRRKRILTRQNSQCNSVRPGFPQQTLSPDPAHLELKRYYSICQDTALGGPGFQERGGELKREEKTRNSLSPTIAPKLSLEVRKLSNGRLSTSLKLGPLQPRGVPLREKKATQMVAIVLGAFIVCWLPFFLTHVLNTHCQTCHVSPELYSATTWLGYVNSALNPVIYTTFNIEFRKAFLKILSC
#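 Agonist mode: compounds and dopamine controls were applied to plated cells for 90 min at 37 degrees C after an overnight attachment at 1500 cells/well. Luminescent read-out followed 30 - 60 minutes at room temperature with DiscoveRx detection reagent.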
# DRD3 antagonist: D3 dopamine receptor (human) antagonism. P35462. D3R cells, DiscoveRx beta-arrestin luminescence, antagonist mode; hits give low values. max response, negative = inhibition, %. 360,000 tested, 2.5% active; in the data active = max response below about -50%; inconclusive = no clear call, values can overlap the other calls; note: % is set by controls: 0 for no effect and ±100 for the full control effect
#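 Cells expressing the human receptor were seeded at 1500 cells/well, incubated overnight at 37 degrees C in 5% CO2, then exposed to library compounds with dopamine controls for 90 minutes at 37 degrees C before luminescent detection.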
# An asterisk follows results filed as active; ? = inconclusive; · = no result given; ! = not confirmed by another sample. Most compounds without a hit are left out; they make up all but 6% or so of the library.
SMILES,D1 PAM,D1 antagonist,D1 ag,DRD3 agonist,DRD3 antagonist
COc1ccccc1C(=O)NNC(=S)NC(=O)c1sc2ccccc2c1Cl,9,9,213*,2,-25
COC(=O)[C@@H]1[C@H]2C[C@H]3c4[nH]c5ccccc5c4CCN3C[C@@H]2CC[C@@H]1O,-8,-5,0,-80,-78*
O=C(c1ccc(Cl)cc1)N(c1ccccn1)C1CCCCC1,-5,·,-2,0,-19
CCCCCOC(=O)CC(C(=O)OCCCCC)N1CCCCC1 (centres undefined),-5,0,0,2,-19
COc1ccc(C2c3c(n(C)c4ccccc34)C(=O)N2CC(=O)Nc2cccc(Cl)c2C)cc1 (centres undefined),-1,11,5,-15,·
O=C(N/N=C/c1ccc(-c2ccccc2C(=O)O)o1)c1cccs1,-3,-9,3,24,0
N#Cc1ccccc1OCc1cn(CC(=O)c2ccc(O)cc2)nn1,·,·,·,-12,-73*
CCCC(=O)Nc1ccc2c(c1)Cc1ccccc1-2,-1,-38*,3,2,-14
Cc1cc(NC(=O)CSc2ccccc2)no1,-1,-19,1,-7,-24
CC1=CC(C)(C)[N+](C)=CN1c1ccccc1,-1,-22,2,-8,4
CC(=O)C1=C(C)Nc2ncnn2C1c1cccc(OCc2ccccc2)c1 (centres undefined),-10,-31*,-3,-2,20
COc1cccc(OCc2cc(C(=O)N3CCN(c4ccccc4O)CC3)no2)c1,-2,-2,4,7,6
COCOc1ccc(/C=C/C(=O)c2c(OCOC)cc(OCOC)c(CC=C(C)C)c2O)cc1OCOC,·,·,·,42*,105
COC(=O)c1ccc(NC(=O)CN2CCN(c3ccccc3C)CC2)cc1,-1,8,-1,-2,-77*
CCCCNc1c(-c2ccc(OC)c(SC3CCCCC3)c2)nc2cnccn12,5,3,3,45*,259
COc1cc(O)c(C(CCN2CCN(c3ccccc3)CC2)c2ccc(N(C)C)cc2)c(OC)c1 (centres undefined),-9,-80*,1,-67,0
CC(C)c1ccc(OCCCCN2CCCCC2)cc1,5,6,12,-21,-88*
O=C(c1ccco1)N1CCN(CC(O)COc2ccc(Br)cc2)CC1 (centres undefined),13,-21,7,35*,-6
COc1ccc(CNCCS(=O)(=O)NC2CCCC2)cc1,·,·,·,-41,-25
COc1ccc(OC)c(-n2nnnc2SCC(=O)Nc2ccc(C(=O)N3CCCCC3)cc2)c1,-2,-12,9,33*,6
C[C@H](CO)N1C[C@H](C)[C@@H](CN(C)C(=O)Nc2ccc(C(F)(F)F)cc2)Oc2ccc(NS(=O)(=O)c3ccc(F)cc3)cc2C1=O,·,·,·,-5,0
COc1ccc(C=NCC2COc3ccccc3O2)cc1OC (centres undefined),-4,-9,2,-27,-51*
O=C(Nc1ccc2snnc2c1)Nc1cccc2ccccc12,-7,-29,19,-3,-10
N#Cc1c2c(c(NCc3cccnc3)n3c1nc1ccccc13)CCC2,-5,2,0,-1,-53*
N#Cc1cc2c(nc1SCC(=O)Nc1sc3c(c1C#N)CCC3)CCCCCC2,-3,12,4,-1,-2
SMILES,D1 PAM,D1 antagonist,D1 ag,DRD3 agonist,DRD3 antagonist
Cc1ccccc1-c1nc(CS(=O)(=O)CC(=O)NCCc2ccccc2)c(C)o1,-4,-31*!,31*!,0,-10
COc1ccc(CNC(=O)C2CCN(c3nc4ccc(C)cc4[nH]3)CC2)cc1,7,-1,38*,-1,·
O=C(Nc1cccc(O)c1)c1cc(-c2cccs2)on1,-8,-38*,9,-1,7
Cn1cc(CC(=O)NC2CCCCC2)c2ccccc21,-8,-26,2,2,3
CCN(CC)S(=O)(=O)c1cccc(-c2nnc(SCc3nnc(-c4ccccc4)o3)n2C)c1,7,-8,2,-2,-50*
COc1ccc(OCCN2CCN(C(=O)c3ccc(OC)c(OC)c3)CC2)cc1,·,-2,5,112*,9
O=[N+]([O-])c1cc2ncccc2c2ncccc12,·,·,·,-4,11
O=C(/C=C/NNC(=O)c1ccccc1)c1ccccc1,-5,0,2,-12,-53*
COCC(=O)Nc1nnc(-c2cccs2)s1,-1,0,1,-3,-72*
CCOC(=O)N1CCN(C(=O)CSc2ccc3nnc(-c4cccnc4)n3n2)CC1,5,-5,5,-23,-98*
O=c1oc(-c2ccco2)nc2ccccc12,-6,-39*,2,0,-57*
COc1ccc(OC)c(NC(=O)CSCc2cnn(-c3ccccc3)c2-n2cccc2)c1,-5,-8,5,6,0
CCOC(=O)c1oc2ccccc2c1CN1CCN(C(=O)c2ccccc2)CC1,3,-12,2,4,20
O=C(Cc1cccc(NC(=O)C2CCCN(C(=O)C3CCCCC3)C2)c1)Nc1ccc(C(=O)N2CCCCC2)cc1 (centres undefined),·,·,·,2,0
CC1=C(C#N)C(c2cn(-c3ccccc3)nc2-c2cccs2)C(C#N)=C(C)N1,2,-14,2,33*,26
COc1cccc(CNC(=O)CCc2nnc3n(CC(C)C)c(=O)c4ccccc4n23)c1,-3,18,0,7,·
CCOC(=O)/C(=C/c1ccc(OC(F)F)cc1)C1=Nn2c(nnc2-c2ccc(Cl)cc2)SC1,·,·,·,-17,-62*
Cc1ccc(S(=O)(=O)NCCc2nnc3ccc(SCC(=O)Nc4c(C)cc(C)cc4C)nn23)cc1,1,5,-1,7,·
CC(C)=CC(=O)Nc1ccc(S(=O)(=O)Nc2ccccn2)cc1,-14,10,0,1,20
O=C(COc1ccccc1F)Nc1ccc(OCc2cc(=O)n3ccccc3n2)cc1,-1,-6,1,-14,·
Cn1c(CO)c(-c2ccccc2)c2cc([N+](=O)[O-])ccc21,-7,-8,0,-1,?
NC(=S)Nc1ncc(C(F)(F)F)cc1Cl,3,7,0,-1,-17
O=C(c1cc(-c2cccs2)on1)N1CCN(c2ccccc2)CC1,-10,-38*,5,-3,14
CCCCC(c1nnnn1CCOC)N1CCN(CC)CC1 (centres undefined),-3,-4,0,-14,-68*
CCOc1cc(C)c(C(C)C)cc1S(=O)(=O)n1cnc(C)c1,-14,-31*,3,17,0
CCc1ccc(CN2CCN(C(=O)c3ccco3)CC2)cc1,5,-8,3,69*,-16
